Calls of active or inactive are those of the source. Unless noted, no rule for the calls is given here.
Assays:
[1] = test system: XIP peptide (Xip251-270) binding; assay: XIP fragment 251-270 binding compounds – biochemical, small-molecule microarray, fluorescence 635/667 nm, 0.1 µg/mL protein, primary screen (AID 1182); conditions: fluorescent protein binding, 635 nm, higher = more signal, called active from +8 up or from −8 down
[2] = test system: XIP peptide (Xip251-270); assay: compounds binding XIP fragment 251-270 – biochemical, small-molecule microarray, fluorescence 635/667 nm, 0.5 µg/mL protein, primary screen (AID 1183); conditions: fluorescence 635 nm, higher = more signal
[3] = blood-stage malaria parasite viability loss – strain 3D7, DAPI fluorescence, 100 nL, primary screen (AID 1184);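 also: parasites grown inside human red blood cells in medium with human serum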; conditions: P. falciparum 3D7 growth, 3 d, higher = more signal
[4] = molecular target: Homeobox protein Hox-A13 (Mus musculus) (UniProt Q62424); assay: disruptors of Hoxa13 oligonucleotide interaction – biochemical, fluorescence polarization, labeled oligonucleotide, primary screen (AID 1185); conditions: Hoxa13:DNA binding, 15 min, higher = more signal, called active from +8 up or from −8 down
[5] = blockers of DNA damage checkpoint Chk1 activation – imaging, HeLa, hydroxyurea, phospho-Chk1 antibody, percent positive cells, primary screen (AID 1186); conditions: hydroxyurea-induced phospho-Chk1 immunofluorescence imaging, higher = more signal
[6] = blockers of DNA damage checkpoint Chk1 activation – imaging, HeLa, hydroxyurea, phospho-Chk1 nuclear intensity, primary screen (AID 1187); conditions: hydroxyurea-induced phospho-Chk1 immunofluorescence imaging, higher = more signal

Chain of Homeobox protein Hox-A13 (Mus musculus) (Q62424 whole entry, looked up): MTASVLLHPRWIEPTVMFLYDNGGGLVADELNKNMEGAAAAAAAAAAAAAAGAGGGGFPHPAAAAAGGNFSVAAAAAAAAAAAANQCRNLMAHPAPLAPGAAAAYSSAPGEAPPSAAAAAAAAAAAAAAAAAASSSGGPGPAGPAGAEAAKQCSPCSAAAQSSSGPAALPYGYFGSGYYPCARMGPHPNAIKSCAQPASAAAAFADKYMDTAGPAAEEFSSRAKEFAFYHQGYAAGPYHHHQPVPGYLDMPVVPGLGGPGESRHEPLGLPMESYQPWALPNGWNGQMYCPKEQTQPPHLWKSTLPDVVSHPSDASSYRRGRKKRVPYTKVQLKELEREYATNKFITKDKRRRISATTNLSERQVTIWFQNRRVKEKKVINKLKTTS

Row | Compound | composite z-score [1] | composite z-score [2] | z-score [3] | z-score [4] | z-score [5] | z-score [6]
1 | [N-]=[N+]=NCc1ccccc1[C@@H]1OC(c2ccc(OCCCO)cc2)=N[C@]1(CCS(=O)(=O)c1ccccc1)C(=O)NCCN1CCOCC1 | 1.16 (inactive) | 0.853 | -2.19 | -2.41 (inactive) | 0.0054 (inactive) | -0.373 (inactive)
2 | CCOC1=C2C(CN(S(=O)(=O)c3ccc(C)cc3)C2c2ccc(C)cc2)C2C(=O)N(c3ccccc3)C(=O)C2C1 (configuration not stated) | -0.0729 (inactive) | 0.457 | 0.694 | -1.82 (inactive) | 0.218 (inactive) | 0.402 (inactive)
3 | O=C(O)[C@@]1(CCS(=O)(=O)c2ccccc2)COC(c2ccc(OCCCO)cc2)=N1 | -0.0596 (inactive) | -0.271 | 0.917 | -2.82 (inactive) | -0.333 (inactive) | -0.52 (inactive)
4 | NCCCCCNC(=O)[C@@H]1C[C@@H]2C(=O)NCC(=O)N2[C@@H]1c1ccc(O)cc1 | 0.715 (inactive) | 0.416 | 0.112 | -1.06 (inactive) | -0.44 (inactive) | -0.316 (inactive)
5 | C#CCNC(=O)[C@H](Cc1ccccc1)NC(=O)CCC(=O)O | 0.234 (inactive) | -1.75 | -0.213 | -0.118 (inactive) | -0.482 (inactive) | -0.815 (inactive)
6 | Cc1ccc(S[C@]2(C(=O)NC3CC3)CC(=O)N(C3Cc4ccccc4C3)[C@@H]2c2ccc(CO)cc2)cc1 | 0.136 (inactive) | 0.876 | -0.275 | -2.74 (inactive) | -0.671 (inactive) | -0.716 (inactive)
7 | O=C1NC(=O)C2C1C=CC(C(O)c1cccc3ccccc13)N2Nc1ccccn1 (configuration not stated) | -0.219 (inactive) | 0.395 | 0.181 | -1.71 (inactive) | -0.146 (inactive) | -0.382 (inactive)
8 | NCCCCCNC(=O)[C@@H]1C[C@@H]2C(=O)N[C@@H](Cc3ccccc3)C(=O)N2[C@@H]1c1cccc(OCCO)c1 | 0.251 (inactive) | 0.595 | 0.304 | -4.39 (inactive) | -0.143 (inactive) | -0.223 (inactive)
9 | C=CCNC(=O)[C@H]1[C@@H]2C(=O)O[C@@H](c3ccccc3)[C@@H](c3ccccc3)N2[C@@H](c2ccc(OCCO)cc2)[C@]12C(=O)N(C(=O)OCCOC)c1ccccc12 | 0.95 (inactive) | 0.846 | -1.63 | -4.21 (inactive) | -0.105 (inactive) | -0.0934 (inactive)
10 | COc1ccc(CCN2C(=O)[C@@]3(Cc4ccccc42)c2ccccc2C(=O)N(Cc2ccccc2C(F)(F)F)[C@H]3c2ccc(CO)cc2)cc1 | -0.223 (inactive) | 0.146 | -1.18 | 0.869 (inactive) | -0.389 (inactive) | -0.826 (inactive)
11 | COCCOC(=O)N1C(=O)[C@@]2(c3ccccc31)[C@H](c1ccccc1OCCO)N1[C@H](c3ccccc3)[C@H](c3ccccc3)OC(=O)[C@H]1[C@@H]2C(=O)Nc1nc2ccccc2s1 | 0.219 (inactive) | 0.823 | -0.697 | 0.922 (inactive) | 0.002 (inactive) | 0.122 (inactive)
12 | COC(=O)c1c(CC[C@@H](CO)NC(=O)N2CCC[C@H]2Cn2cc(-c3ccccn3)nn2)oc(C(C)=O)c1C(=O)OC | 1.82 (inactive) | 0.667 | -1.04 | -2.59 (inactive) | -0.828 (inactive) | -0.692 (inactive)
13 | CCc1oc(CC[C@@H](CO)NC(=O)NCCn2cc(C3(O)CCCCC3)nn2)c(C(=O)OC)c1C(=O)OC | 1.53 (inactive) | 0.875 | -0.397 | -3.56 (inactive) | 0.259 (inactive) | -0.0163 (inactive)
14 | COc1ccc(C(=O)Nc2cccc(CN3C(=O)[C@]4(O[C@H](CCO)[C@@H]([Si](C)(C)c5ccc(OC)cc5)[C@@H]4C)c4ccccc43)c2)cc1 | -0.0488 (inactive) | 0.639 | -2.85 | -2.45 (inactive) | -0.204 (inactive) | -0.881 (inactive)
15 | CCCCC=C[C@@H](NC(=O)Oc1cccc(C(F)(F)F)c1)c1ccccc1 | -0.361 (inactive) | 0.168 | -1.01 | -0.127 (inactive) | 0.38 (inactive) | -0.018 (inactive)
16 | CCC(CC)C(O)C1C=CC2C(=O)N(C)C(=O)C2N1Nc1ccccc1 (configuration not stated) | 0.544 (inactive) | 0.758 | 0.865 | -3.63 (inactive) | -0.0753 (inactive) | 0.0501 (inactive)

Row | Compound | composite z-score [1] | composite z-score [2] | z-score [3] | z-score [4] | z-score [5] | z-score [6]
17 | CN(C)C(=O)[C@@]1(Cc2ccccc2CN=[N+]=[N-])N=C(c2ccc(OCCCO)cc2)O[C@H]1c1ccccc1 | 1.79 (inactive) | 0.817 | -2.27 | -5.09 (inactive) | -0.631 (inactive) | -0.679 (inactive)
18 | CN1C(=O)C2C=CC(C(O)c3ccc(I)cc3)N(N3CCCCC3)C2C1=O (configuration not stated) | 0.405 (inactive) | 0.771 | -0.378 | -4.82 (inactive) | 0.151 (inactive) | -0.062 (inactive)
19 | COC(=O)[C@@]1(Cc2ccc(OC)cc2)[C@H]2c3cc(C(=O)N(C)C)n(CCN4CNCC4=O)c3C[C@H]2CN1C(=O)c1ccccc1 | 0.384 (inactive) | -0.144 | -1.23 | -4.73 (inactive) | -0.648 (inactive) | -0.397 (inactive)
20 | COCCn1c(C(=O)N2CCCC2)cc2c1C[C@H]1CN(C(=O)c3ccccc3)[C@@](Cc3ccc(F)cc3)(C(=O)OC)[C@@H]21 | 0.254 (inactive) | 0.794 | -1.01 | -5.83 (inactive) | 0.0536 (inactive) | 0.375 (inactive)
21 | CN1C(=O)C2C=CC(C(O)C3CC=CCC3)N(NC(=O)OC(C)(C)C)C2C1=O (configuration not stated) | 0.947 (inactive) | 0.539 | 0.849 | -2.05 (inactive) | 0.867 (inactive) | 0.509 (inactive)
22 | O=C1OCCC/C=C\[C@H]2OC34C=CCN(CCN5CCOCC5)C(=O)[C@H]3N(CCCO)C(=O)[C@@H]4C12 (some centres not stated) | 0.976 (inactive) | -1.17 | 0.211 | -6.44 (inactive) | 0.697 (inactive) | 0.826 (inactive)
23 | Cc1ccc(C(C)CC(O)C2C=CC3C(=O)N(C)C(=O)C3N2NC(=O)OC(C)(C)C)o1 (configuration not stated) | 3.24 (inactive) | 0.709 | 0.556 | -3.33 (inactive) | -0.158 (inactive) | -0.168 (inactive)
24 | CCCCCN1CC=CC23O[C@@H]4/C=C\CCCOC(=O)C4[C@H]2C(=O)N(C(CO)C(C)C)[C@@H]3C1=O (some centres not stated) | -0.0186 (inactive) | 0.0798 | 0.609 | -4.65 (inactive) | -0.609 (inactive) | -0.33 (inactive)
25 | O=C1O[C@@H](c2ccccc2)[C@@H](c2ccccc2)N2[C@@H](c3ccccc3OCCO)[C@]3(C(=O)Nc4ccc(C#CC5=CCCCC5)cc43)[C@@H](C(=O)Nc3nc4ccccc4s3)[C@H]12 | 0.705 (inactive) | 0.824 | -2.09 | -12.1 (active) | -0.183 (inactive) | -0.161 (inactive)
26 | CC(C)C(CO)N1C(=O)[C@@H]2[C@H]3C(=O)OCC=C[C@H]3OC23C=CCN(C(C)C)C(=O)[C@@H]13 (some centres not stated) | 1.63 (inactive) | -0.0455 | -0.499 | -4.02 (inactive) | 0.475 (inactive) | 0.305 (inactive)
27 | O=C1O[C@H](c2ccccc2)[C@H](c2ccccc2)N2[C@H]1[C@@H](C(=O)NC[C@H](O)c1ccccc1)[C@]1(C(=O)Nc3ccccc31)[C@H]2c1ccc(OCCO)cc1 | 0.674 (inactive) | 0.809 | 0.249 | -5.01 (inactive) | -0.0282 (inactive) | 0.177 (inactive)
28 | CCCCc1cn(C[C@H](Cc2ccccc2)NC(=O)N[C@H](CO)CCc2oc(C(C)=O)c(C(=O)OC)c2C(=O)OC)nn1 | 0.703 (inactive) | 0.512 | -1.92 | -4.73 (inactive) | -0.185 (inactive) | -0.228 (inactive)
29 | CN(C)CCCNC(=O)[C@@]1(c2ccc([N+](=O)[O-])cc2)CC(=O)N(C2CCCCC2)[C@@H]1c1ccc(CO)cc1 | -0.209 (inactive) | -0.0124 | -1.11 | -0.842 (inactive) | -0.196 (inactive) | -0.495 (inactive)
30 | C=C(COC)/C(=C/C[C@@H](OC(C)=O)c1ccc(OCCO)cc1)c1cc(C(=O)OC)ccc1OC | 2.57 (inactive) | 0.762 | -3.06 | -4.45 (inactive) | -0.307 (inactive) | -0.333 (inactive)
31 | C=CCNC(=O)[C@H]1[C@@H]2C(=O)O[C@@H](c3ccccc3)[C@@H](c3ccccc3)N2[C@@H](c2ccccc2OCCO)[C@]12C(=O)Nc1ccc(C#CC3=CCCCC3)cc12 | -0.274 (inactive) | 0.769 | -2.06 | 2.46 (inactive) | -0.333 (inactive) | -0.739 (inactive)
32 | CC1(C)[C@@H]2CC(C(O)C3C=CC4C(=O)N(c5ccccc5)C(=O)C4N3Nc3ccccc3)=C[C@H]1C2 (some centres not stated) | 0.386 (inactive) | 0.576 | -0.0796 | -3.65 (inactive) | -0.583 (inactive) | -0.715 (inactive)
